Shown are actives, neighbours in structure and some others; about 10% of the full set was active somewhere.
ALDH1A1 inh – inhibitors of human aldehyde dehydrogenase 1A1; Purified ALDH1A1, NADH fluorescence, propionaldehyde substrate; Potency, µM (doses to about 75.3 µM), for the others: top-dose activity, negative = inhibition, usual class: inhibitors; 220,000 compounds, 7.3% hits; AID 1030;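 further: potency means the concentration at half of the fitted maximal effect; plate controls were no enzyme wells and a reference inhibitor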
Target sequence (P00352 whole entry, looked up): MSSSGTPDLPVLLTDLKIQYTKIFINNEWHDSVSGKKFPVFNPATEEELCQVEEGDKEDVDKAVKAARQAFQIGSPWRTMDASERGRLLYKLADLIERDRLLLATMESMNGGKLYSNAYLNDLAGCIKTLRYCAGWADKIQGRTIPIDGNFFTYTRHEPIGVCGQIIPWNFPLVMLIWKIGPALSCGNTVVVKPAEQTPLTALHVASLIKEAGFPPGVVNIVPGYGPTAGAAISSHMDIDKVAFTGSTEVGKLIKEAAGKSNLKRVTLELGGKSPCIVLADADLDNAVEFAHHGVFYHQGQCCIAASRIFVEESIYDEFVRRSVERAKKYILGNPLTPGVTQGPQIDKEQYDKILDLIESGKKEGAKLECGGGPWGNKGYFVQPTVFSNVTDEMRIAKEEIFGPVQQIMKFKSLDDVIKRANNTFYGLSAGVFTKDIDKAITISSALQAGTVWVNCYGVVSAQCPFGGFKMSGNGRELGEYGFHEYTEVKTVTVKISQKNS
HPGD inh – blocks human HPGD enzyme activity; P15428; purified HPGD, NADH fluorescence kinetic, PGE2 substrate; Potency, µM, inactives show top-dose activity change, negative = inhibition, usual class: inhibitors; 150,000 compounds, 4.3% hits; further: potency means the concentration at half of the fitted maximal effect
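20 nM HPGD preincubated 15 min at room temperature with compound in 50 mM Tris-HCl pH 8, 0.01% Tween 20. Started with 1 mM NAD+ and 30 uM prostaglandin E2; NADH fluorescence (360/450 nm) read 5 times over 30-s intervals, last minus first.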
Luc counter – counter-screen: inhibitors of Kinase-Glo firefly luciferase | Q27757 | Kinase-Glo luciferase, ATP luminescence, 8 min | Potency, µM (doses to about 38.3 µM), inactives show top-dose activity change, negative = inhibition, most hits filed as inhibitors | 200,000 compounds, 0.28% hits; active means well fitted inhibition curve with a large enough effect; inconclusive means small, poorly fitted or top-dose-only effect; further: potency means the concentration at half of the fitted maximal effect; nearly all actives have a fitted effect of over 60% in size
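Compounds were added to a substrate mix at pH 7.2 (50 mM imidazole, 10 uM ATP, within the enzyme's linear range), followed by Kinase-Glo detection reagent; luminescence was measured after 8 minutes at ambient temperature.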
IMPase inh – IMPase inhibition in cells. AID 901. 120,000 tested, under 10 active. inhibition (IP1 accumulation), % at 46.1 µM. CHO-M1 cells, IP1 accumulation, HTRF TR-FRET ratio; active means well fitted curve in the direction sought with a large enough effect in the signal ratio, not every such curve was filed as active; inconclusive means small, poorly fitted or top-dose-only effect, or a change in a side signal; inactive means no such curve, though single readings can be large or run the other way; the % refers to the signal ratio;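 further: cells stimulated with carbachol in lithium chloride buffer; plate controls were DMSO basal wells for no effect and reference inhibitor wells for full effect; higher means more IMPase inhibition seen as more IP1 and lower FRET ratio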
Target sequence (P97697 whole entry, looked up): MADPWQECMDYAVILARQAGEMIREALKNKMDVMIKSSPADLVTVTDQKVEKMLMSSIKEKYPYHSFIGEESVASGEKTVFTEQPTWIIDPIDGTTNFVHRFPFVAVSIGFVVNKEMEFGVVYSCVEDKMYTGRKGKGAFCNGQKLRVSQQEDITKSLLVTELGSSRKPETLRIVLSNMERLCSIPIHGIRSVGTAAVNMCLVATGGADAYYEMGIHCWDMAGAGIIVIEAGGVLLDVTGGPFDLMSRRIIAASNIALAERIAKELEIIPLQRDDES
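Cellular IMPase inhibition is scored as a rise in cytosolic IP1, detected by competitive TR-FRET between d2-labelled IP1 and a europium anti-IP1 antibody. M1-expressing CHO cells were stimulated with carbachol for 30 min at 37C, with lithium (50 mM LiCl) present in the buffer.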
PNC inhibitor – inhibitors of perinucleolar compartment assembly; 140,000 compounds, 3.1% hits; PC3M PTB-GFP, PNC prevalence imaging, 16 h; hits give low values; activity change (PNC), negative = inhibition, % at 10 µM;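 active means readout at or below -70, meaning at least 70% loss of cells showing the perinucleolar compartment, a nuclear body marking cancer cells; inconclusive means readout between -30 and a set limit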;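 further: plate controls were DMSO wells for no effect and camptothecin positive control wells for full effect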
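Read-out is percentage of cells bearing a perinucleolar compartment, from automated 20x imaging of fixed, Hoechst-stained PC3M PTB-GFP cells. Cells were seeded 4 h, then exposed 16 h to compound (23 nl of library stock) in duplicate plates.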
LMNA splice mod – modulators of lamin A splicing. Potency, µM (titrated, usually from 46.1 µM), inactives show at the highest dose ratio change, negative = inhibition, usual class: inhibitors. HeLa LMNA splicing GFP/RFP minigene ratio, 48 h. 200,000 compounds, 0.01% hits; active means well fitted inhibition curve with a large enough effect in the signal ratio, with a control signal flat, not every such curve was filed as active; inconclusive means small, poorly fitted or top-dose-only effect, or effect the other way, or a change in a side signal; the % refers to the signal ratio; further: potency means the concentration at half of the fitted maximal effect
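S3 HeLa stable clones carrying a lamin A-EGFP splicing minigene plus DsRed2 were seeded at 600 cells/well in Opti-MEM with 2% FBS, pin-dosed and incubated 48 h at 37°C. Acumen cytometry (488 nm) gave the GFP/RFP total-intensity ratio.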
Active calls of the source: *; ? = inconclusive; . = not tested or not shown; [ ] = dose if it differs, or a comment. Unless noted, the call rests on the fitted dose curve; in most records, active means well fitted inhibition curve with a large enough effect (not every such curve was filed as active); inconclusive means small, poorly fitted or top-dose-only effect, or another doubt; inactive means no such curve, though single readings can be large or run the other way. Unless noted, on the % scale 0 is the no-effect control and ±100 the full control effect.

SMILES	ALDH1A1 inh	HPGD inh	Luc counter	IMPase inh	PNC inhibitor	LMNA splice mod
Cc1nc([N+](=O)[O-])c(Br)n1CC(=O)c1ccc(F)cc1	-3.1%	.	-1.5%	.	.	?
COc1ccc(/C=C(\NC(=O)c2ccccc2)C(=O)NCCC(=O)O)cc1	9.3%	.	3.2%	.	.	6.7%[46 µM]
O=c1cc(CSc2n[nH]c(-c3ccccc3)n2)[nH]c2ccccc12	.	.	.	.	.	-7.2%[46 µM]
Cc1cc(=O)n(Cc2ccc(F)cc2Cl)c2c1c(C)nn2C	.	.	.	.	.	-0.4%[46 µM]
CN1Cc2cc(C(=O)c3cc(Cl)cc(CSc4ncccn4)c3O)cnc2NC1=O	28.2µM*	14.1µM*	-2.2%	2.6	?	?
Cc1ccccc1C(=O)OCc1cc(=O)n2nc(C(C)C)sc2n1	.	.	.	.	.	-5.3%[46 µM]
O=C(NC1CCCCC1)c1ccc(NS(=O)(=O)c2cccc3cccnc23)cc1	7.94µM*	.	0.4%	.	.	.
Cc1nc(SCC(=O)N2CCN(c3ccccc3)CC2)c2oc3ccccc3c2n1	39.8µM*	?	5.4%	3.0	-3.6	?
Cc1ccc2cccnc2c1	?	-2.2%	.	.	.	.
Cc1ccc(N2CCN(/N=C/c3ccccc3[N+](=O)[O-])CC2)cc1	15.8µM*	.	-0.7%	.	.	.
COC(=O)CNc1nc(C2CC2)nc2c1nnn2Cc1ccccc1Cl	1.58µM*	1.4%	1.3%	?	-22.6	-8.1%
CC(/C=N/NC(=S)Nc1cccc(S(=O)(=O)N(C)C)c1)c1ccccc1 (stereo not given)	7.94µM*	35.5µM*	-1.8%	.	21.8	-12.3%
CCc1c(C)nc2ncnn2c1N1CCC(C(=O)N2CCN(c3ccc(F)cc3)CC2)CC1	?	-12.8%	-5.3%	-0.9	26.4	?
CC(Oc1ccc(-n2cnnn2)cc1)C(=O)O (stereo not given)	14.8%	.	1.2%	.	.	26.8%[46 µM]
Cc1ccc(C)n1-c1ccc(C(=O)N/N=C/c2ccncc2)cc1	17.8µM*	.	-2.9%	.	.	1.8%[46 µM]
O=C(NCc1ccncc1)Nc1cccc(Cl)c1	6.7%	-13.9%	-3.5%	-0.5	?	0.0%
C#CC(=O)N(c1ccc(OC)c(OC)c1)C(C(=O)NC1CCCC1)c1cccs1 (stereo not given)	-2.3%	-5.5%	2.1%	-1.7[1.84 µM]	?	-21.6%
CC1Cc2ccccc2N1C(=O)CN1C(=O)C(=O)N(Cc2ccccc2)C1=O (stereo not given)	31.6µM*	-21.1%	-7.3%	3.2	5.4	14.7%
COC(=O)c1ccc(C)c(NC(=O)CCc2ccc(OC)cc2)c1	20µM*	-27.1%	5.4%	15.5	-7.3	-2.7%
C[C@H](Br)C(=O)Nc1ccc(C(=O)O)c(O)c1	-4.9%[13.5 µM]	-8.2%	-2.8%[7.66 µM]	.	.	.
CN(Cc1ccccc1)C(=O)[C@H](Cc1ccc2ccccc2c1)NC(=O)[C@@H]1C[C@@H](O)CN1C(=O)c1cn(C)c2ccccc12	-17.3%	-8.4%	1.6%[39.9 µM]	.	.	.
O=C(NC(=S)N1CCN(c2ccc(Cl)cc2[N+](=O)[O-])CC1)c1ccco1	-2.9%	?	2.6%	.	-81.4*	?
COc1ccc(C(=O)NCc2ccccc2OC)c(OC)c1	?	28.2µM*	-2.4%	3.9	6.2	-5.9%
COc1ccc(OCC(=O)N2CCN(C(=O)c3ccco3)CC2)cc1	10µM*	-9.1%	2.1%	5.1	-29.3	16.4%
COc1ccc(-c2nc3cnc(N4CCOCC4)nc3n(-c3ccccc3)c2=O)cc1	13.1%	.	.	.	.	6.0%
SMILES	ALDH1A1 inh	HPGD inh	Luc counter	IMPase inh	PNC inhibitor	LMNA splice mod
CN(C)CCCN1C(=O)c2cccc3c(Br)ccc(c23)C1=O	22.4µM*	.	-0.1%	.	.	?
CCc1ccc(S(=O)(=O)c2cn(Cc3ccccc3)c3cc(N4CCCC4)c(F)cc3c2=O)cc1	.	.	.	.	.	-1.2%[46 µM]
Cc1c(C(=O)N/N=C/C(C)C)[nH]c2ccc([N+](=O)[O-])cc12	14.1µM*	-10.9%	-0.9%	-3.7	39.2	0.0%
Cc1nc2cnc(N3CCOCC3)nc2n(Cc2ccc(F)cc2)c1=O	1.3%	.	.	.	.	2.2%
CCCN1C(=O)c2cccc3c(N4CCCCC4)ccc(c23)C1=O	2.9%	-13.2%	-2.9%	.	-88.3*	-6.0%
Cc1nc(Nc2ccc(C(=O)O)cc2)sc1-c1ccccc1	11.8%	.	1.4%	.	.	.
COc1cc([N+](=O)[O-])ccc1NC(=S)NCc1ccccn1	17.8µM*	-21.0%	-0.1%	-9.0	-9.7	1.9%
N#Cc1ccccc1Sc1ccccc1N	0.4%	1.2%	2.1%	-6.5	-18.2	2.1%
CCN(CC)CCNC(CC(=O)Nc1ccc(Cl)cc1Cl)C(=O)O (stereo not given)	7.08µM*	6.1%	1.2%	6.4	-25.8	4.3%
Cc1cn(C(=O)c2ccccc2)c(=S)n1-c1ccc(Cl)cc1	-3.6%	?	-0.7%	-1.0	-100.0*	-0.7%
C=C1C(=O)C=C2CN(C(=O)c3ccccc3)[C@@](Cc3ccc(OC)cc3)(C(=O)OC)[C@@H]12	?	7.08µM*	-4.5%	.	.	.
CC(C)N(C(=O)COC(=O)[C@@H]1CC(O)CN1S(=O)(=O)c1ccc(C(C)(C)C)cc1)C(C)C (stereo not given in full)	8.91µM*	.	4.0%	.	.	-10.7%[46 µM]
CCOc1ccc(N2C(=O)CC(Sc3nccc(C)n3)C2=O)cc1 (stereo not given)	?	-5.4%	-1.1%	-0.4	?	9.8%
CCOc1ccc(-c2[nH]ncc2-c2csc(C)n2)c(O)c1	10.3%	.	.	0.5	-13.7	-8.2%
O=C(CSc1nnc2c3ccccc3c3ccccc3c2n1)Nc1ccccc1F	8.91µM*	-15.8%	-6.2%	-0.2	24.0	4.8%
CC(C)(C)C(=O)Cn1c(=N)n(Cc2ccccc2)c2ccccc21	-7.4%	-1.3%	0.3%	9.4	-118.9*	?
CCN(C(=O)CSc1nc2ccccc2n1Cc1ccc(C(=O)OC)cc1)c1ccccc1	.	.	.	.	.	-11.2%[46 µM]
CC#CCN1c2ccccc2[C@]23C[C@@H](C(=O)OC)N(S(=O)(=O)c4c(C)noc4C)C2=NC(C(=O)OC)=C(C(=O)OC)[C@H]13	7.6%[13.5 µM]	-15.0%	1.4%[7.66 µM]	.	.	-17.4%[9.22 µM]
Cc1ccc(Cl)cc1NC(=O)c1sc(-n2nc(C)c(Cc3ccc4c(c3)OCO4)c2C)nc1C	.	.	.	.	.	26.0%[46 µM]
Cc1ccc2c(c1)C(=O)C1(O)CCN(c3ccccc3)C1=N2 (stereo not given)	-4.7%	-5.4%	-1.3%[39.9 µM]	.	.	.
Cc1ccc(-n2ncc3c(=O)n(CC#N)cnc32)cc1C	15.8µM*	-23.6%	-1.6%	9.1	20.7	18.9%
Cc1ccccc1NC(=O)CSc1ccc(-c2ccco2)nn1	?	-11.5%	2.3%	-3.8	15.2	-6.2%
C[C@H]1Cc2c(-c3ccccc3)nc3c(c2CO1)CN(C(=O)c1cc(I)ccc1F)CC3	18.1%[13.5 µM]	-0.7%	-2.0%[7.66 µM]	.	.	11.2%[9.22 µM]
COc1nn(CC(=O)N2N=C(C(F)F)CC2(O)C(F)F)cc1[N+](=O)[O-] (stereo not given)	6.2%	-18.2%	1.2%	0.3	-89.6*	4.7%

Source: PubChem BioAssay
